# Giardia FBPA inh: qHTS Assay for Inhibitors of Fructose-1,6-bisphosphate Aldolase from Giardia Lamblia | purified Giardia FBPA | Potency, µM (series often up to 59.6 µM), for the others: at the top dose activity, negative = inhibition, actives largely listed as inhibitors | 290,000 compounds, 0.71% hits | AID 2451, 2010; also: potency is read from the fitted curve at half-maximal effect; % is scaled to controls: 0 for no effect and ±100 for the full control effect; nearly all actives have a fitted effect of over 55% in size
# Target sequence (A8B2U2 whole entry, looked up): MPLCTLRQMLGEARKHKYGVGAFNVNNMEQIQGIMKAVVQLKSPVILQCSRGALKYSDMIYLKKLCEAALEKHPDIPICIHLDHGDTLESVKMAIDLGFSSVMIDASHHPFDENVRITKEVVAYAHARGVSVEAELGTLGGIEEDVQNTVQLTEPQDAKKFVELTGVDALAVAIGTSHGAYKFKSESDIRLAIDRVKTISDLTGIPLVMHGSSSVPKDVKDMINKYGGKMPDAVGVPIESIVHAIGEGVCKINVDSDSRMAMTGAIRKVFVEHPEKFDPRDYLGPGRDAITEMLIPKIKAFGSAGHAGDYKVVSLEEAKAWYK
#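 40 nM FBPA preincubated 10 min at RT with compound (up to 57.5 uM final), then substrate plus GAPDH/TPI/NAD/arsenate coupling and diaphorase/resazurin added. Fluorescence read after 20 min at RT, 525/598 nm.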
# Pf growth 96h: Primary qHTS for delayed death inhibitors of the malarial parasite plastid, 96 hour incubation; P. falciparum luciferase reporter growth, 96 h; Potency, µM (titrated, usually from 28.7 µM), for inactives: at the highest dose activity change, negative = inhibition, most hits filed as inhibitors; 320,000 compounds, 6.9% hits; AID 504834, 2011; also: potency is read from the fitted curve at half-maximal effect; % is scaled to controls: 0 for no effect and ±100 for the full control effect
#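 Readout is luminescence from an integrated firefly luciferase in P. falciparum. Red cells, 2% hematocrit and 0.05% parasitemia final, were cultured with compound through two parasite generations (96 hours) at 37 C, 5% CO2.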
# Pf growth 48h: Primary qHTS for delayed death inhibitors of the malarial parasite plastid, 48 hour incubation; P. falciparum luciferase growth in erythrocytes, 48 h; Potency, µM (doses to about 28.7 µM), for inactives: at the highest dose activity change, negative = inhibition, actives largely listed as inhibitors; 310,000 compounds, 5.9% hits; also: potency is read from the fitted curve at half-maximal effect; % is scaled to controls: 0 for no effect and ±100 for the full control effect
#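 First compound was added to culture medium, then infected red cells at 0.1% parasitemia and 2% hematocrit (final). After incubation at 37 C under 5% CO2, luciferase detection reagent was dispensed and light output recorded.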
# Shiga toxin inh: A qHTS for Small Molecule Inhibitors of Shiga Toxin | 290,000 compounds, 9.2% hits | Vero cells, Shiga toxin protein synthesis inhibition reporter | inhibition, % at 38.7 µM; in the data active = inhibition mostly above about 28%, no sharp cut-off; inactive = mostly below about 43%; also: 0% is about no effect
# Cycloheximide cs: Cycloheximide Counterscreen for Small Molecule Inhibitors of Shiga Toxin. cell reporter, cycloheximide protein synthesis inhibition counterscreen. 300,000 compounds, 12% hits. max response, %. AID 2314, 2010; in the data active = max response mostly above about 13%, no sharp cut-off; inactive = mostly below about 14%; also: read at 38.3 µM for the half of the compounds with a filed dose; 0% is about no effect
# NS1 inh: qHTS Assay for Inhibitors of Influenza NS1 Protein Function; AID 2326, 2010; 270,000 compounds, 0.4% hits; Potency, µM (series often up to 46.1 µM), for inactives: at the highest dose activity, positive = more growth; calls by dose curve; also: potency is read from the fitted curve at half-maximal effect; actives are rising curves; nearly all actives have a fitted effect of over 50% in size
#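 Growth recovery, yeast-based: influenza A NS1 expressed in S. cerevisiae causes slow growth, and suppressors are detected by OD600. The parent strain without NS1 is used as positive control.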
# * = called active by the depositor; i = inactive; ? = inconclusive; · = no result shown; [ ] = dose if it differs, or a comment. Sampled rows, rich in hits. Any-hit rate of the full collection: about 21%. Unless noted, calls follow the shape of the dose curve; as a rule, active = well fitted curve in the direction sought with a large enough effect; inconclusive = small, poorly fitted or top-dose-only effect, or another doubt; inactive = no such curve, though single readings can be large; an effect the other way counts as inactive or inconclusive.
SMILES,Giardia FBPA inh,Pf growth 96h,Pf growth 48h,Shiga toxin inh,Cycloheximide cs,NS1 inh
COc1ccccc1C1c2[nH]c3ccccc3c2CCN1Cc1ccc(NC(C)=O)s1 (stereo not drawn),-2%,?,?,7,4,-13%
CCOc1ccc(C(=O)NN2CCOCC2)cc1,2%,0%,-3%,9,-2,-9%
N#C/C(=C\N1CCNC1=S)C(=O)c1ccc2ccccc2c1,·,·,·,·,·,-6%
CCCCCCCCCn1c2c(c(=N)c3c1CCC3)CCCC2,6%,27%,?,-53,-8,-60%
O=C(NC(=S)Nc1ccccc1N1CCCC1)c1cccs1,-27%,?,?,55*,51*,9%
Cc1cc(Br)c(NC(=O)CCl)c(Br)c1,-5%,?,-40%,-2,3,?
COc1ccc(CNC(=O)c2csc3c2CCCC3)cc1,·,-20%,-4%,·,·,·
Cc1csc(NC(=O)CSc2nnnn2C)n1,0%,9.3µM*,203%,53*,25*,5%
CCOc1cc2[nH]c(=S)n(C(C)C)c(=O)c2cc1OCC,7%,8.3µM*,·,-7,-1,19%
O=C(c1cc(-c2ccc(O)cc2)on1)N1CCc2ccccc2C1,0%,0.37µM*,·,46,5,-99%
O=C(CCC(=O)N1CCOc2ccccc21)NCCCN1CCN(Cc2ccccc2)CC1,7%,?,44%,23,-1,28%
O=C(Cc1ccccc1)c1c[nH]c(C(=O)O)c1,5%,?,-3%,51,-4,3%
O=[N+]([O-])c1cccc(S(=O)(=O)N2CCN(c3ccccn3)CC2)c1,0%,10µM*,19%,-3,-1,6%
CCOC(=O)c1ccccc1NC(=O)COC(=O)CSC(C)C(=O)Nc1cc(C)on1 (stereo not drawn),·,2%,-3%,-7,-3,-10%
Cc1ccccc1C(=O)Nc1nnc(S(=O)(=O)N2CCCCC2)s1,-19%,-23%,1%,-4,-3,9%
Cc1cccc(N(CC(=O)O)CC(=O)O)c1,-14%,13µM*,-13%,-7,2,-2%
COc1cccc(/C=N/Nc2cc(N3CCOCC3)ncn2)c1O,19%,135%,0.93µM*,27,6,-11%
C=CCSc1nnc(CCc2ccccc2)n1N,·,?,48%,·,·,·
COc1cc(C(=O)Nc2ccc(C(=O)O)cc2)ccc1OC(C)=O,-3%,2.3µM*,21%,-6,-1,·
Cc1cccc(NC(=O)NNC(=O)c2cc3ccccc3cc2O)c1C,6%,-26%,10%,-2,5,·
N#Cc1c(-c2ccc(Cl)cc2)ccnc1N1CCOCC1,4%,4.7µM*,?,46*,26*,·
CC[C@H](C)[C@H](NC(=O)[C@H](Cc1ccc(O)cc1)NC(=O)[C@@H](NC(=O)[C@@H](N)CCCN=C(N)N)C(C)C)C(=O)N[C@@H](Cc1cnc[nH]1)C(=O)N1CCC[C@H]1C(=O)N[C@@H](Cc1ccccc1)C(=O)O,3%,·,·,-11,1,·
COc1cccc(CN2CC(C(=O)NC3CCC(O)CC3)CCC2=O)c1 (stereo not drawn),7%,36%,-6%,-6,-2,-2%
O=C(CCCl)Nc1nc2c(s1)CCc1ccccc1-2,-8%,2.1µM*,?,25,9,-40%
COc1ccc(/C=C/C(=O)c2ccccn2)cc1,?,149%,412%,43,24*,·
SMILES,Giardia FBPA inh,Pf growth 96h,Pf growth 48h,Shiga toxin inh,Cycloheximide cs,NS1 inh
CN(C)C/C=C(/c1ccc(Br)cc1)c1cccnc1,-2%,15µM*,12µM*,·,·,-13%
Cc1ccccc1-c1nnc(SCc2ccc(F)cc2)o1,-1%,4%,43%,45*,30*,-96%
Cc1ccc(CCN2CCN=C2Nc2ccccc2)cc1,·,47%,?,·,·,·
CCN(CC(=O)NCc1cccs1)C(=O)c1cccc(S(=O)(=O)Nc2ccccc2Cl)c1,·,-27%,?,·,·,·
COC(=O)C1=C(C)NC(=O)NC1c1ccc(OC(=O)c2ccco2)cc1 (stereo not drawn),14%,?,10%,-4,1,-5%
O=C(c1ccco1)N1CCC2(CC1)CCN(c1ccccc1)CC2,-2%,·,·,·,·,·
Clc1ccc(-c2nsc(N3CCOCC3)n2)c(Cl)c1,10%,383%,210%,72*,34*,-34%
O=C(COC(=O)c1ccc(O)cc1O)Nc1cccc2ccccc12,·,-10%,-26%,·,·,·
CSc1cccc(CN2CCC(CCC(=O)NC3CC3)CC2)c1,3%,-13%,8%,-5,-1,-7%
CCCOc1ccc(C(=O)NCC(C)(C)N2CCOCC2)cc1,0%,2%,-4%,-9,-1,·
CN(C)CCCN(C(=O)CCc1ccccc1)c1nc2ccc(Cl)cc2s1,-9%,10µM*,?,-17,-11,9%
Cn1c(=O)c(C(=O)CN2CCCc3ccccc32)c(N)n(Cc2ccccc2)c1=O,-15%,·,?,15,49*,?
S=C(Nc1cccnc1)N1CCc2ccccc21,-14%,5.2µM*,10%,-4,-1,1%
O=C(Cn1ncc2c3ccccc3n(Cc3ccccc3)c2c1=O)NCc1ccco1,1%,?,?,-8,1,4%
COc1cc2oc(=O)cc(-c3ccc(-c4sccc4C=O)cc3)c2c(OC)c1OC,1%,·,·,i,10,·
C/C(N)=C(/C#N)C(=O)COC(=O)C1CCC(C(C)(C)C)CC1 (stereo not drawn),-5%,·,-12%,56*,16*,-15%
COc1cc(/C=N/NC(=O)c2csc3c2CCCC3)ccc1OCCN1CCOCC1,·,?,2%,26,26*,-5%
O=S(=O)(Nc1ccncc1)c1cc(Cl)c(Cl)cc1Cl,5%,7.4µM*,32%,-1,-3,13%
Cc1nc(N)nc(N)c1/C=C/C(C)(C)c1ccc(Cl)cc1,-10%,-78%,-90%,-17,-6,-45%
Cc1c(OC(C)C(=O)NC(Cc2c[nH]c3ccc(O)cc23)C(=O)O)ccc2c1oc(=O)c1ccccc12 (stereo not drawn),-19%,?,-3%,-3,-2,17%
CSc1ncccc1C(=O)N1CCN(S(=O)(=O)c2ccc(F)cc2)CC1,11%,?,5%,-5,-2,4%
